The term AC50 denotes the concentration at which the activity in the assay is half-maximal.

The source holds several records for some structures; these can differ, active in one and inactive in another. Calls of active or inactive are those of the source. How the source made its calls: active means hit-call score of the fitted dose curve at least 0.9, where 1 is the maximum; inactive means score below 0.9.

The nature of test [1]: BSK_LPS_SRB: Viability Assessment in the BioMAP Diversity Plus: LPS Assay (AID 2283079).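 Further: total protein by sulforhodamine B absorbance as a cytotoxicity measure; measured one day after compound addition; fitted in both directions against DMSO so loss or gain of signal counts.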 The conditions noted are these: primary human HUVEC with PBMC. The gist of the method:
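Co-culture of human umbilical vein endothelial cells and PBMC, read 24 h after dosing. Total protein by 0.1% SRB staining after 10% TCA fixation, absorbance at 560 nm; bidirectional fit against DMSO.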

Read-out in test [2]: Interleukin-1 alpha (IL1a), IL1A (gene 3552)
In words: BSK_LPS_IL1a: BioMAP Diversity Plus: LPS Assay for Interleukin-1 alpha (IL1a) Biomarker Activity (AID 2283080). Conditions: primary human HUVEC with PBMC; actives raise or lower the signal. The gist of the method: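 Human umbilical vein endothelial cells co-cultured with PBMC and stimulated with LPS; IL-1a measured by ELISA 24 h after dosing. Bidirectional fitting against DMSO; cytotoxicity checked by SRB staining in parallel cultures.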

Read-out in test [3]: Monocyte Chemoattractant Protein-1 (MCP1), CCL2 (gene 6347)
The test is described as follows: BSK_LPS_MCP1: BioMAP Diversity Plus: LPS Assay for Monocyte Chemoattractant Protein-1 (MCP1) Biomarker Activity (AID 2283081).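 On AC50: secreted MCP-1 protein quantified by ELISA in culture supernatant.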 Conditions: primary human HUVEC with PBMC; actives raise or lower the signal. The procedure, abridged:
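Human umbilical vein endothelial cells co-cultured with PBMC, LPS-stimulated; secreted MCP-1 measured by ELISA 24 h after compound addition. Bidirectional curve fitting against DMSO baseline; SRB total-protein staining in parallel cultures for cytotoxicity.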

The nature of test [4]: BSK_LPS_PGE2: BioMAP Diversity Plus: LPS Assay for Prostaglandin E2 (PGE2) Biomarker Activity (AID 2283082).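 On AC50: secreted prostaglandin E2 measured by ELISA in LPS-stimulated co-culture.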 The conditions noted are these: primary human HUVEC with PBMC; actives raise or lower the signal. The gist of the method:
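HUVEC plus PBMC co-culture stimulated with LPS; secreted PGE2 quantified by ELISA 24 h after chemical dosing. Activity fitted bidirectionally against DMSO as negative control and baseline; parallel SRB total-protein staining served as cytotoxicity check.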

Read-out in test [5]: Macrophage colony-stimulating factor (MCSF), CSF1 (gene 1435)
In words: BSK_LPS_MCSF: BioMAP Diversity Plus: LPS Assay for Macrophage colony-stimulating factor (MCSF) Biomarker Activity (AID 2283083). Conditions: primary human HUVEC with PBMC; actives raise or lower the signal. The gist of the method: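 HUVEC–PBMC co-culture, M-CSF measured by ELISA 24 h after chemical dosing. Fitted in both directions relative to DMSO as negative control; overt cytotoxicity assessed by SRB total-protein staining in parallel cultures.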

Read-out in test [6]: Tissue Factor, F3 (gene 2152)
In words: BSK_LPS_TissueFactor: BioMAP Diversity Plus: LPS Assay for Tissue Factor Biomarker Activity (AID 2283084). The conditions noted are these: primary human HUVEC with PBMC; actives raise or lower the signal. The procedure, abridged: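 Human umbilical vein endothelial cells co-cultured with PBMC were dosed with compound. Cell-surface CD142 was measured by ELISA 24 h later. Activity was fitted bidirectionally against DMSO, with SRB total-protein staining in parallel cultures for cytotoxicity.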

Read-out in test [7]: Tumor necrosis factor (Homo sapiens) (UniProt P01375)
In words: BSK_LPS_TNFa: BioMAP Diversity Plus: LPS Assay for Tumour Necrosis Factor alpha (TNFa) Biomarker Activity (AID 2283085).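 On AC50: TNFa protein level quantified by ELISA in the co-culture.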 The conditions noted are these: primary human HUVEC with PBMC; actives raise or lower the signal. The procedure, abridged:
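Human umbilical vein endothelial cells co-cultured with PBMC were exposed to test chemical and TNFa measured by ELISA 24 h after dosing. Bidirectional curve fitting was done relative to DMSO as negative control and baseline.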

Read-out in test [8]: Vascular cell adhesion molecule 1 (VCAM1), VCAM1 (gene 7412)
The test is described as follows: BSK_LPS_VCAM1: BioMAP Diversity Plus: LPS Assay for Vascular cell adhesion molecule 1 (VCAM1) Biomarker Activity (AID 2283086). The conditions noted are these: primary human HUVEC with PBMC; actives raise or lower the signal. The gist of the method: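 Human umbilical vein endothelial cells co-cultured with peripheral blood mononuclear cells under LPS stimulation were exposed to test chemical for 24 h. VCAM-1 levels were then measured by ELISA, with bidirectional curve fitting relative to DMSO as negative control and baseline.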

Read-out in another test: CD38, CD38 (gene 952)
The test is described as follows: BSK_SAg_CD38: BioMAP Diversity Plus: SAg Assay for CD38 Biomarker Activity (AID 2283087). The conditions noted are these: primary human HUVEC with PBMC; actives raise or lower the signal. The procedure, abridged:
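Fluorescence ELISA of cell-surface CD38 served as the read-out, with either increase or decrease fitted against DMSO controls. Cells were a human umbilical vein endothelium plus PBMC co-culture under SEB/TSST-1 stimulation, measured 24 h after dosing.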

Read-out in another test: CD40, CD40 (gene 958)
In words: BSK_SAg_CD40: BioMAP Diversity Plus: SAg Assay for CD40 Biomarker Activity (AID 2283088). Conditions: primary human HUVEC with PBMC; actives raise or lower the signal. The procedure, abridged: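 HUVEC plus PBMC co-culture, superantigen-activated, with CD40 read by ELISA 24 h after dosing. Curves fitted in both directions against DMSO. Overt cytotoxicity checked by parallel SRB total-protein staining.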

Sequence of Tumor necrosis factor (Homo sapiens) (P01375 whole entry, looked up): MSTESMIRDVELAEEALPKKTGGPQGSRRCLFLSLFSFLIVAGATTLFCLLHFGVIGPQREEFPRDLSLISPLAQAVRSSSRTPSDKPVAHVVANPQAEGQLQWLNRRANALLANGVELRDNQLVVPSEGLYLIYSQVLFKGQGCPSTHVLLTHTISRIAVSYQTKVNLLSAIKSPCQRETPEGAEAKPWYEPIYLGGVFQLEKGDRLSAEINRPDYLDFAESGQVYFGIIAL

On to `COP(=S)(OC)SCn1nnc2ccccc2c1=O`, for which the outcome is “inactive” in test [1]; “inactive” in test [2]; “inactive” in test [5]; “inactive” with CD38, CD38 (gene 952). Besides, the AC50 was 20 µM (active) in [3]; 13.8 µM (active) in test [4]; 16.9 µM (active) in [6]; 5.58 µM (active) in [7]; 20 µM (active) in test [8]; 20 µM (active) with CD40, CD40 (gene 958).
For `CCCC(=NOCC)C1=C(O)CC(CC(C)SCC)CC1=O` (stereo unspecified), the result in [1], in test [2], in test [3], in test [4], in [5] and in [6] was inactive. Besides, the outcome is “inactive” in test [7]; “inactive” in [8]; “inactive” with CD38, CD38 (gene 952); “inactive” with CD40, CD40 (gene 958).
On to `COc1ccc(-c2ccccc2)cc1NNC(=O)OC(C)C`, for which the result in [1], in test [2], in test [3], in [5], in test [6] and in [8] was inactive. Further, the outcome with CD38, CD38 (gene 952) is “inactive”; in the test with CD40, CD40 (gene 958), “inactive”. Also, the AC50 in test [4] is 1.84 µM (active); in test [7], 4.44 µM (active).
With `CCOC(=O)C(C)OC(=O)c1cc(Oc2ccc(C(F)(F)F)cc2Cl)ccc1[N+](=O)[O-]` (stereo unspecified), the half-maximal activity concentration (AC50) in [1] is 6.48 µM (active); in [4], 2.12 µM (active); in test [7], 3.73 µM (active); with CD38, CD38 (gene 952) it was 9.17 µM (active); with CD40, CD40 (gene 958), 3.97 µM (active). Further, the result in test [2], in [3], in test [5] and in [8] was inactive.
`N#CN=C1SCCN1Cc1ccc(Cl)nc1`: the result in [1], in [2], in test [3], in test [4], in test [5] and in test [7] was inactive. The outcome is “inactive” in [8]; “inactive” in the test with CD38, CD38 (gene 952); “inactive” with CD40, CD40 (gene 958).
Consider `CCCCC(O)(Cn1cncn1)c1ccc(Cl)cc1Cl` (stereo unspecified), for which the result in test [1], in test [2], in [3], in [5], in [7] and in test [8] was inactive. Also, the outcome in the test with CD38, CD38 (gene 952) is “inactive”; in the test with CD40, CD40 (gene 958), “inactive”. Also, the half-maximal activity concentration (AC50) in test [4] was 3.81 µM (active).
For `O=P(O)(O)CCCl`, the result in test [1], in test [2], in [3], in test [4], in [5] and in [7] was inactive. Further, the outcome is “inactive” in test [8]; “inactive” with CD38, CD38 (gene 952); “inactive” with CD40, CD40 (gene 958).
Consider `N#Cc1c[nH]cc1-c1cccc2c1OC(F)(F)O2`, for which the AC50 in test [1] was 8.62 µM (active); in test [2], 14.8 µM (active); in test [3], 17.9 µM (active); in test [7], 29.8 µM (active); in [8], 20 µM (active); in the test with CD38, CD38 (gene 952), 29.1 µM (active). Also, the AC50 with CD40, CD40 (gene 958) was 20 µM (active). Moreover, the result in test [4] and in [6] was inactive.
As to `COCc1cnc(C2=NC(C)(C(C)C)C(=O)N2)c(C(=O)O)c1` (stereo unspecified), the result in [1], in test [2], in test [3], in test [4], in test [6] and in test [7] was inactive. In addition, the outcome in [8] was “inactive”; with CD38, CD38 (gene 952), “inactive”; in the test with CD40, CD40 (gene 958), “inactive”.
In the case of `COCC(C)N(C(=O)CCl)c1c(C)csc1C` (stereo unspecified), the outcome in test [1], in [2], in [3], in test [4], in test [6] and in test [7] was inactive. In addition, the outcome in test [8] is “inactive”; with CD38, CD38 (gene 952), “inactive”; in the test with CD40, CD40 (gene 958), “inactive”. The half-maximal activity concentration (AC50) in test [8] was 3.97 µM (active).
As for `CC1(C)CCC(=Cc2ccc(Cl)cc2)C1(O)Cn1cncn1` (stereo unspecified), the result in [1], in [2], in test [3], in test [4], in test [5] and in [6] was inactive. The outcome was “inactive” in [7]; “inactive” in test [8]; “inactive” in the test with CD38, CD38 (gene 952); “inactive” with CD40, CD40 (gene 958).
For the compound `COC(=O)NC(=S)Nc1ccccc1NC(=S)NC(=O)OC`, the result in test [1], in test [2], in test [3], in test [4], in test [7] and in test [8] was inactive. Moreover, the result with CD40, CD40 (gene 958) was inactive. For the same compound, the concentration at half-maximal activity (AC50) is 22.8 µM (active) in [5] and 28.4 µM (active) in the test with CD38, CD38 (gene 952).
With `CS(=O)(=O)c1cc(C(F)(F)F)ccc1C(=O)c1cnoc1C1CC1`, the outcome in [1], in test [2], in [3], in test [4], in [6] and in test [7] was inactive. The outcome in test [8] was “inactive”; in the test with CD40, CD40 (gene 958), “inactive”. Besides, the AC50 with CD38, CD38 (gene 952) was 5.57 µM (active).
For `COP(=S)(OC)Oc1ccc([N+](=O)[O-])c(C)c1`, the AC50 in test [1] is 10.6 µM (active); in [3], 20 µM (active); in test [5], 20 µM (active); in test [8] it was 31.5 µM (active); with CD40, CD40 (gene 958), 7.6 µM (active). Moreover, the outcome was “inactive” in test [2]; “inactive” in [4]; “inactive” in test [6]; “inactive” in [7]; “inactive” in the test with CD38, CD38 (gene 952).
Take `CC(C)N1C(=O)N(c2ccccc2)CSC1=NC(C)(C)C`: the concentration at half-maximal activity (AC50) in test [1] is 34 µM (active); in test [2], 30.6 µM (active); in [3], 30.5 µM (active); in [4] it was 33.2 µM (active); in test [5], 18.9 µM (active); in test [6], 32.6 µM (active). Further, the AC50 is 32.1 µM (active) in test [7]; 31.6 µM (active) in test [8]; 30.7 µM (active) with CD38, CD38 (gene 952); 33.4 µM (active) in the test with CD40, CD40 (gene 958).
As to `CCSC(=O)N1CCCCCC1`, the result in test [1], in test [2], in test [3], in [4], in test [5] and in test [7] was inactive. The outcome is “inactive” in test [8]; “inactive” in the test with CD38, CD38 (gene 952); “inactive” in the test with CD40, CD40 (gene 958).
As to `CCNC(=O)NC(=O)C(C#N)=NOC`, the result in [1], in test [2], in [3], in test [4], in [5] and in test [6] was inactive. The outcome was “inactive” in test [7]; “inactive” in [8]; “inactive” with CD38, CD38 (gene 952); “inactive” with CD40, CD40 (gene 958).
Take `CCC(C)n1c(=O)[nH]c(C)c(Br)c1=O` (stereo unspecified): the result in [1], in test [2], in [3], in [4], in [5] and in test [6] was inactive. The outcome was “inactive” in test [8]; “inactive” with CD38, CD38 (gene 952); “inactive” with CD40, CD40 (gene 958). Further, the AC50 in test [7] is 10.5 µM (active).

The record behind these values is PubChem BioAssay (EPA / NIEHS).
